Records with an inconclusive call do not appear. Calls of active or inactive are those of the source. Calls follow the shape of the dose curve; as a rule, active = well fitted inhibition curve with a large enough effect; inconclusive = small, poorly fitted or top-dose-only effect; inactive = no such curve, though single readings can be large or run the other way.
tested on: Zika virus NS2B-NS3 protease (unlinked complex); assay: Primary screen GU Rhodamine qHTS for Zika virus inhibitors: Unlinked NS2B-NS3 protease assay (AID 1347159); conditions: Recombinant ZIKV NS2B-NS3 protease, Rhodamine110 substrate fluorescence; series mostly up to 107 µM; activity change, negative = inhibition: at the top concentration; also: nearly all actives have a fitted effect of over 60% in size
Excerpt: Avindra Nath, Ph.D., National Institute of Neurological Disorders and Stroke (NINDS), Bethesda, MD
Radhakrishnan Padmanabhan, Ph.D., Georgetown University (GU), Washington D.C.
Zika Virus causes congenital defects, including microcephaly and is associated with Guillain-Barre syndrome, eningoencephalitis and myelitis in infected adult. […] Using a target-based approach, we hope to establish a screening paradigm to uncover novel, cell-active NS2B-NS3 protease (Zika Virus) specific inhibitors from NCATS' collection of small molecules using qHTS.
Four assay panel was created to identify potential Zika Virus inhibitors. Namely, (1) GU unlinked NS2B-NS3 AMC tagged protease qHTS, (2) GU unlinked NS2B-NS3 Rhodamine tagged protease qHTS, (3) NINDS linked NS2B-NS3 AMC tagged protease qHTS, (4) NINDS linked NS2B-NS3 Rhodamine tagged protease qHTS. Active compounds were re-acquired and re-screened to confirm inhibition. Inhibitors were further screened against various confirmatory and counterscreens in dose response format.
Early Translation Branch (ETB)
National Center for Advancing Translational Sciences (NCATS), Rockville, MD
National Institute of Health (NIH), Bethesda, Maryland
Padmanabhan lab provided the NS2B hydrophilic domain and NS3 protease domain in a noncovalent complex used for the unlinked assay. Control compound aprotinin is obtained from Thermo Scientific (#78432; Waltham, Massachusetts). Rhodamine110 substrate ([N-Cbz]-Nle-Lys-Arg-Arg-Rhod110-Arg-Arg-Lys-Nle-[N-Cbz]) was purchased from either Genscript or Bachem.
1536-well Protease (Rhodamine110 Substrate) Assay:
Briefly, 3 microL of enzyme (25 nM final concentration), in assay buffer (10 mM Tris-HCl pH 8.0 with 0.01% Tween 20) were dispensed into a 1,536-well solid-bottom black plate (Greiner Bio One, Monroe, NC). Twenty-three nL of compounds (final concentration range 7.28 nM to 114 microM) or control Aprotinin (final concentration range 3.47 nM to 114 microM) were transferred via Wako Pin-tool (Wako Automation, Richmond, VA). Samples were incubated (room temperature, protected from light) for 15 minutes followed by a 1 microL Rhodamine110 substrate addition (1.5 microM final concentration). Plates were then immediately read on a ViewLux High-throughput CCD imager (PerkinElmer, Waltham, MA) equipped with FITC fluorescence optics (480(20) nm excitation, 540(25) nm emission), then incubated (room temperature, protected from light) for 15 minutes (~15% conversion). The change in fluorescence intensity over the 15-minute reaction period was normalized against no-inhibitor and no-enzyme controls and the resulting percent inhibition data were fitted to a 4-parameter Hill equation. Aprotinin was used as intraplate control.
% is scaled to controls: 0 for no effect and ±100 for the full control effect; potency is read from the fitted curve at half-maximal effect.

SMILES | Potency | activity change, negative = inhibition
CCC(C)/C=C(C)/C=C/C1=CC2=C(Cl)C(=O)C(C)(OC(C)=O)C(=O)C2(O)C(OC)O1 (stereo not given) | 28.2 µM (active) | 
CC(=O)NC(C)c1cnc(-c2cnc(Oc3ccc(OC(C)C)cc3)s2)s1 (stereo not given) |  | 4.22% (inactive)
C=C1[C@H]2CC[C@H](C(=O)O)[C@@]23CC[C@H](C3)C1(C)C |  | -0.108% (inactive)
C=CC(=O)N1CCC(Oc2cc3c(Nc4ccc(Cl)c(Cl)c4F)ncnc3cc2OC)CC1 |  | 0.91% (inactive)
CC1(C(=O)Nc2ccc(F)nc2)CCCN1c1nc(Nc2cc(C3CC3)[nH]n2)c2cccn2n1 (stereo not given) |  | 11.9% (inactive)
Cc1cc(OCCCS(C)(=O)=O)cc(C)c1-c1cccc(COc2ccc(C3=CC(=O)NS3=O)cc2)c1 (stereo not given) | 3.55 µM (active) | 
O=C(NCCCN1CCC2(CC1)OCc1ccccc12)[C@H]1CCCN1Cc1ccccc1 |  | 36.9% (inactive)
C=C1CO[C@@]2(O[C@H]3CC4C5CC=C6C[C@@H](O)C[C@@H](O[C@@H]7OC[C@H](O)[C@H](O[C@@H]8OC[C@@H](O)[C@H](O)[C@H]8O)[C@H]7O[C@@H]7O[C@@H](C)[C@H](OC(C)=O)[C@@H](OC(C)=O)[C@H]7OC(C)=O)[C@]6(C)C5CC[C@]4(C)[C@@H]3[C@@H]2C)[C@@H](O)[C@H]1OC1OC(C)C(O)C(O)C1O (stereo not given in full) |  | -10.8% [at 19.1 µM] (inactive)
Cc1cc(C(C)Nc2ccccc2C(=O)O)c2nc(N3CCOCC3)cc(=O)n2c1 (stereo not given) |  | 5.25% (inactive)
CC1=CC2/C=C(\C)CCC(O)C/C=C/C(=O)OC23C(=O)NC(CC(C)C)C3C1C (stereo not given) |  | 18.5% [at 57.1 µM] (inactive)
Cc1cccc(C#Cc2cc(F)cc(C#N)c2)n1 |  | 30.1% (inactive)
O=C(NCC1CCN(Cc2cccc(Cl)c2)CC1)[C@@H]1CCCN(c2ncnc3c2nc2n3CCCC2)C1 |  | 31.4% (inactive)
Clc1cccc(COc2cncc(N3CCNCC3)n2)c1 |  | 72.5% (inactive)
COc1c2c(nc3occc13)C(CC=C(C)C)(OC)C(O)CC2 (stereo not given) |  | 22.9% (inactive)
COc1cc2c(Nc3cc(F)c(Cl)c(Cl)c3)ncnc2cc1OCC1CCCN(C)CCC1 |  | 200% (inactive)
CNCCCC1(c2ccccc2)OC(C)(C)c2ccccc21 (stereo not given) |  | 36.8% (inactive)
C=CC(=O)N1CC(N2CCN(C(=O)CNc3cc(C4CC4)c(Cl)cc3O)CC2)C1 |  | -1.57% (inactive)
CC(C)n1cnc2c(-c3cnc(N)nc3)nc(N3CCOCC3)nc21 |  | -0.639% [at 57.1 µM] (inactive)
O=C(O)CSc1cc(NS(=O)(=O)c2ccc(Br)cc2)c2ccccc2c1O | 3.16 µM (active) | 
COc1nc2ccc(Br)cc2cc1[C@@H](c1ccccc1)[C@@](O)(CCN(C)C)c1cccc2ccccc12 |  | -20.1% (inactive)

SMILES | Potency | activity change, negative = inhibition
O=C(Nc1nc2cc(C(F)(F)F)cc(NC3CC3)n2n1)c1cccnc1 |  | 0% (inactive)
O=[N+]([O-])c1ccc(Oc2ccc3c(c2)CCC(c2ccccc2)O3)nc1 (stereo not given) |  | 10.7% (inactive)
O=C(Nc1cccc(C(F)(F)F)c1)Nc1ccc(Br)cc1-c1nn[nH]n1 | 3.16 µM (active) | 
COc1ccc(-c2cc3onc(-c4ccncc4)c3c(=O)n2C)cc1 |  | 27.4% (inactive)
CC1(C)SCCN(S(=O)(=O)c2ccc(Oc3ccncc3)cc2)[C@H]1C(=O)NO |  | 9.22% (inactive)
CCCn1ncc(CN2CCCC(C(=O)c3cccc(OC(C)C)c3)C2)c1C (stereo not given) |  | 0% (inactive)
COC1=CC(=O)O/C1=C(/OC)[C@@H]1O[C@H]1c1ccccc1 |  | 19.9% (inactive)
C=C1CC[C@@H]2[C@](C)(CO)[C@H](O)CC[C@@]2(C)[C@@H]1/C=C/C1=CCOC1=O |  | 18.1% (inactive)
CC(OC1OCCN(Cc2n[nH]c(=O)[nH]2)C1c1ccc(F)cc1)c1cc(C(F)(F)F)cc(C(F)(F)F)c1 (stereo not given) | 44.7 µM (active) | 
NC(=O)c1cnc(N[C@@H]2CCCC[C@H]2N)nc1Nc1cccc(-n2nccn2)c1 |  | 163% (inactive)
CC1OC(OC2C(O)COC(O[C@@H]3[C@@H](O)[C@@H](O)[C@H](OC4C(OC(=O)[C@]56CCC(C)(C)CC5C5=CCC7[C@@]8(C)C[C@H](O)[C@H](OC9OC(CO)C(O)C(O)C9O)[C@@](C)(CO)C8[C@H](O)C[C@@]7(C)[C@]5(C)CC6)OCC(O)C4O)O[C@H]3C)C2O)C(O)C(O)C1O (stereo not given in full) |  | 8.24% [at 19.1 µM] (inactive)
CCOC(=O)C1=Cc2ccc(C(F)(F)C(F)(F)F)cc2N=C(N)C1 |  | 0.485% (inactive)
O=C(c1ccccn1)N(Cc1cccs1)C1(C(=O)NC2CCCCC2)CCCCC1 |  | -3.3% (inactive)
C=C1C(=O)O[C@@H]2[C@H]3C(C)=CC(=O)C3=C(C)[C@@H](OC(=O)/C(C)=C\C)[C@H](O)[C@@H]12 |  | 7.62% (inactive)
COC1CC(=O)C23C(=O)NC(Cc4c[nH]c5ccccc45)C2C(C)C2(C)OC2C3/C=C/CC(C)CC1O (stereo not given) |  | -0.35% [at 57.1 µM] (inactive)
COc1ccc2cc3c(NC(=O)c4ccco4)nn(C)c3nc2c1 |  | 0% (inactive)
C[C@@H]1O[C@@H](O[C@H]2[C@@H](OC(=O)[C@]34CCC(C)(C)CC3C3=CCC5[C@@]6(C)C[C@H](O)[C@H](O[C@@H]7O[C@H](CO)[C@@H](O)[C@H](O)[C@H]7O[C@@H]7OC[C@@H](O)[C@H](O)[C@H]7O)[C@@](C)(C(=O)O)C6CC[C@@]5(C)[C@]3(C)CC4)OC[C@H](O)[C@@H]2O)[C@H](O)[C@H](O)[C@H]1O[C@@H]1OC[C@@H](O)[C@H](O)[C@H]1O (stereo not given in full) |  | 46.4% [at 19.1 µM] (inactive)
C=CC(=O)N1CCC[C@@H](n2nc(-c3cccc(C(=O)Nc4ccc(C(C)C)c(C)c4)c3)c3c(N)ncnc32)C1 |  | -12.6% (inactive)
COCc1c(Cl)ccc2c1CC[C@H]2c1ncc[nH]1 |  | 5.07% (inactive)
Fc1ccc(N2CCCCC2)c(NC(=S)c2ccncc2)c1 |  | -5.44% (inactive)

From PubChem BioAssay (NCATS)
